# Calls of active or inactive are those of the source.
# Columns and labels:
# Albumin (Bos taurus) = Albumin (Bos taurus) (UniProt P02769); experiment: bovine serum albumin binders on microarray, profiling panel, artefact control for SMM control protein annotation, biochemical, small-molecule microarray, Alexa647 label, 635/667 nm fluorescence (AID 1118); settings: BSA-A647 binding, fluorescence 635 nm, higher = more signal;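 further: score merges 667 nm emission intensity and signal-to-noise per printed compound spot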
# [1] = small-molecule microarray binders of probe aXIP, primary screen, biochemical, NeuroSMM set, 635/667 nm fluorescence (AID 1119); settings: higher = more signal, called active from +8 up or from −8 down;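 further: probe is the protein aXip251-270 applied at 1 µg/mL to compound-printed slides; binding of probe to printed compounds measured as 667 nm fluorescence plus signal to noise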
# [2] = small-molecule binders of probe aNOTCH3, primary screen, biochemical, small-molecule microarray, 635/667 nm fluorescence (AID 1120); settings: higher = more signal;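 further: probe is a biotin-tagged antibody raised against NOTCH3 rather than NOTCH3 protein; score merges spot fluorescence near 667 nm with spot signal to noise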
# [3] = small-molecule binders of probe aNOTCH2, primary screen, biochemical, small-molecule microarray, 635/667 nm fluorescence (AID 1121); settings: higher = more signal;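 further: score merges feature fluorescence read at 667 nm with its signal to noise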
# [4] = biological target: Carbonic anhydrase 2 (Homo sapiens) (UniProt P00918); experiment: CAII small-molecule binders, profiling panel, biochemical, small-molecule microarray, Alexa647-labelled CAII (AID 1122); settings: CAII-A647 binding fluorescence, higher = more signal
# [5] = COS7 lysate on small-molecule microarray, probe aHis, 635 nm (AID 1123); settings: COS7 cell lysate, fluorescence, higher = more signal;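 further: z-score combines 667nm fluorescence intensity with signal-to-noise per printed compound spot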
# [6] = compound binding in COS7 lysate, probe aLAP1, primary screen, cell lysate, small-molecule microarray (AID 1124); settings: probe aLAP1, fluorescence, higher = more signal;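 further: lysate comes from COS7 cells expressing LAP1 and is applied at 0.3 µg/mL; score merges spot fluorescence near 667 nm with signal-to-noise over triplicate slides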
# Sam68 (KHDRBS1) = experiment: Sam68 small-molecule binders, primary screen, biochemical, small-molecule microarray, 635 nm fluorescence (AID 1125); settings: small-molecule microarray binding, higher = more signal;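 further: score merges 667 nm channel intensity with signal to noise over triplicate slides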
# [7] = test system: Chordin-like protein 2 (CHRDL2); experiment: CHRDL2 small-molecule binders, primary screen, biochemical, small-molecule microarray, 635 nm fluorescence (AID 1126); settings: small-molecule microarray binding, fluorescence 635 nm; higher = more signal;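 further: printed compound slides probed with Chrdl2 protein at 4 µg/mL for 1 h at 4 C; score merges 667 nm emission intensity with signal to noise over three replicate slides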
# [8] = biological target: Concanavalin-A (Canavalia ensiformis) (UniProt P02866); experiment: ConA small-molecule binders, primary screen, artefact control for SMM control protein annotation, biochemical, small-molecule microarray, Alexa647 label, 635 nm (AID 1127); settings: ConA-A647 binding fluorescence, higher = more signal;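 further: z combines 667 nm emission intensity with signal-to-noise across three replicate slides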
# Concanavalin-A (Canavalia ensiformis), sequence (P02866 whole entry, looked up): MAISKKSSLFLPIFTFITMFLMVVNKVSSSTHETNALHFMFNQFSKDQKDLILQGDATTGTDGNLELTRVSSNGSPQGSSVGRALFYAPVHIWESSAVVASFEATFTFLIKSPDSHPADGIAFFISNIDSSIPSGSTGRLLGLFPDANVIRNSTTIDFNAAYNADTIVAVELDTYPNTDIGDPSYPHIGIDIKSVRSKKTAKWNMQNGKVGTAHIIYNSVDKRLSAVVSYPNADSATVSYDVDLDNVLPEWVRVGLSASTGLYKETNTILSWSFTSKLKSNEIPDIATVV
# Albumin (Bos taurus), sequence (P02769 whole entry, looked up): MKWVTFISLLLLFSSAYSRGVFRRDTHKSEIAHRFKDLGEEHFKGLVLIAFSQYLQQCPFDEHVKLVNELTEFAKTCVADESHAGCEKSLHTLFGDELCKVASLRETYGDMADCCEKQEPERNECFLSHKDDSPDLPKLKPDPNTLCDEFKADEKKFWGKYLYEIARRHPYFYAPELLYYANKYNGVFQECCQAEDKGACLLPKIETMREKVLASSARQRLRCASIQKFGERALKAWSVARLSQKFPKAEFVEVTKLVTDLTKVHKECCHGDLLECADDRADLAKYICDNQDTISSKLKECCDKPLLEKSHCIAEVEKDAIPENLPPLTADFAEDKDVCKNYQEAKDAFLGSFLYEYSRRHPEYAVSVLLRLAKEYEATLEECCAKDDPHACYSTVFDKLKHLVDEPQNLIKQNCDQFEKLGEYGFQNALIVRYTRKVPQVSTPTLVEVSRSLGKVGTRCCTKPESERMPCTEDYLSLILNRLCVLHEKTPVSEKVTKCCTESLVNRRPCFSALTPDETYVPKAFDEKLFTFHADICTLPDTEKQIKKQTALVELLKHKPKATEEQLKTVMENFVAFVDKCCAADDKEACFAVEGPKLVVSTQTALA
Structure (SMILES),composite z-score (Albumin (Bos taurus)),composite Z-score [1],composite z-score [2],composite z-score [3],composite z-score [4],composite z-score [5],composite z-score [6],composite z-score (Sam68 (KHDRBS1)),composite z-score [7],composite z-score [8]
CC1(C)C(=O)C(c2ccccc2)=C2CN3C(=O)N(CCc4ccccc4)C(=O)C3(Cc3ccc(C(F)(F)F)cc3)C=C21 (stereo not given),0.925,-0.301 (inactive),0.561,0.306,0.581,2.1,0.014,0.764,-1.06,0.702
COc1ccc(C(=O)Nc2cccc(CN3C(=O)[C@]4(O[C@H](CCn5cc([C@H](O)c6ccccc6)nn5)[C@@H]([Si](C)(C)c5ccc(OC)cc5)[C@@H]4C)c4ccccc43)c2)cc1,-0.215,-0.213 (inactive),0.0916,-0.0986,0.169,0.18,-0.206,0.962,0.153,0.587
C=CCC(OC(C)=O)[C@@H]1[C@@H](N(Cc2ccc(-c3cccc(C(F)(F)F)c3)o2)C(=O)c2ccc(C)cc2)c2cc(OCCCO)ccc2N1C(=O)Cc1ccc(OC)cc1 (stereo not given in full),-0.356,0.899 (inactive),-0.0311,-0.194,-0.26,-0.333,-0.27,-0.367,0.186,0.0203
CCOC(=O)C1=CC[C@@H](c2ccccc2)N(S(=O)(=O)c2ccc(C)cc2)[C@H]1C=Cc1ccccc1,0.725,0.206 (inactive),0.0372,-0.0569,0.707,1.03,0.827,0.602,-0.19,0.81
O=C(CS)NCCCCCNC(=O)[C@@H]1C[C@@H]2C(=O)N[C@@H](Cc3ccccc3)C(=O)N2[C@@H]1c1cccc(OCCO)c1,-0.884,-0.32 (inactive),-0.638,-0.446,0.665,2.7,0.426,1.34,0.914,1.13
[N-]=[N+]=Nc1ccccc1C[C@]1(C(=O)NCc2ccccc2)COC(c2ccc(OCCCO)cc2)=N1,0.784,-0.135 (inactive),0.0945,-0.0859,0.383,2.52,0.171,1.3,-0.362,0.995
Cc1ccc(N2C(=O)c3ccccc3[C@](C)(C(=O)NCc3ccccc3)[C@@H]2c2ccc(CO)cc2)nc1,-0.377,-0.446 (inactive),0.0311,0.0611,0.764,0.688,0.656,-0.316,0.408,0.0943
[N-]=[N+]=NCc1ccccc1[C@@H]1OC(c2ccc(OCCCO)cc2)=N[C@]1(Cc1ccccc1N=[N+]=[N-])C(=O)N1CCCCC1,0.354,0.038 (inactive),-0.137,-0.116,0.56,2.57,0.0904,1.22,-0.39,1.14
[N-]=[N+]=Nc1ccccc1[C@@H]1OC(c2ccc(OCCCO)cc2)=N[C@]1(Cc1ccccc1)C(=O)NCc1ccccc1,0.955,-0.128 (inactive),0.367,0.156,0.379,2.74,1.13,1.3,-0.553,1.18
[N-]=[N+]=NCc1ccccc1C[C@@]1(C(=O)N2CCCCC2)N=C(c2ccc(OCCCO)cc2)O[C@@H]1c1ccccc1CN=[N+]=[N-],0.36,0.569 (inactive),0.0435,0.0515,0.711,1.81,1.06,1.08,-1.07,1.09
CC=CC(O)C1C=CC2C(=O)NC(=O)C2N1Nc1ccccn1 (stereo not given),0.456,0.289 (inactive),-0.0362,-0.112,0.463,0.717,0.654,0.463,1.04,0.855
COc1cc2c(cc1O)C(c1ccc(CN3CCCC3)cc1)N(C)CC2 (stereo not given),0.462,0.142 (inactive),-0.173,-0.127,0.359,-0.138,2.24,-0.645,-1.26,0.113
C=C(C)C1CCC(C(O)C2C=CC3C(=O)N(C)C(=O)C3N2Nc2cc(OC)c(OC)c(OC)c2)CC1 (stereo not given),0.941,-0.0192 (inactive),0.263,-0.0598,0.703,1.46,0.0507,1.29,0.464,0.974
[N-]=[N+]=NCc1ccccc1[C@@H]1OC(c2ccc(OCCCO)cc2)=N[C@]1(Cc1ccccc1N=[N+]=[N-])C(=O)NCCN1CCOCC1,0.741,0.215 (inactive),0.202,-0.0219,0.828,2.14,1.01,1.31,0.32,0.863
O=C(NCC(O)CO)[C@@]1(CCS(=O)(=O)c2ccccc2)COC(c2ccc(OCCCO)cc2)=N1 (stereo not given in full),0.927,0.538 (inactive),0.241,0.0342,0.863,3.35,-0.0542,0.679,-0.734,0.572
CC(C)CNC(=O)[C@@]1(C)c2ccccc2C(=O)N(Cc2cc(C(F)(F)F)cc(C(F)(F)F)c2)[C@H]1c1ccc(CO)cc1,0.184,0.635 (inactive),-0.242,-0.111,0.72,0.79,-0.205,0.108,-0.307,0.0758

Structure (SMILES),composite z-score (Albumin (Bos taurus)),composite Z-score [1],composite z-score [2],composite z-score [3],composite z-score [4],composite z-score [5],composite z-score [6],composite z-score (Sam68 (KHDRBS1)),composite z-score [7],composite z-score [8]
O=C1OCCC/C=C\[C@H]2OC34C=CCN(c5ccc6ccccc6c5)C(=O)[C@H]3N(CCCO)C(=O)[C@@H]4C12 (stereo not given in full),-0.0327,-0.0549 (inactive),-0.299,-0.111,0.94,0.325,0.452,0.235,-1.08,-0.296
C=CCC(OC(C)=O)[C@@H]1[C@@H](N(Cc2cccc3ccccc23)C(=O)c2cccc3ccccc23)c2cc(OCCCO)ccc2N1C(=O)c1ccc2ccccc2c1 (stereo not given in full),0.0949,0.128 (inactive),0.0676,-0.0883,0.206,-0.203,-0.225,-0.047,0.0526,-0.0264
CC1CC/C=C\[C@H]2OC34C=CCN(C(C)(C)C)C(=O)[C@H]3N(C(CO)C(C)C)C(=O)[C@@H]4C2C(=O)O1 (stereo not given in full),-0.667,0.148 (inactive),-0.0647,-0.0974,0.867,1.37,0.876,0.117,-0.165,-0.268
C=CCC(OC(C)=O)[C@@H]1[C@@H](N(Cc2ccc(-c3cccc(C(F)(F)F)c3)o2)C(=O)c2cccc3ccccc23)c2cc(OCCCO)ccc2N1C(=O)Cc1ccc(OC)cc1 (stereo not given in full),0.311,-0.0798 (inactive),-0.027,-0.151,0.149,0.428,0.0827,-0.323,0.0616,-0.422
COCCCNC(=O)[C@@H]1c2ccccc2C(=O)N(C2Cc3ccccc3C2)[C@H]1c1ccc(CO)cc1,-0.423,0.47 (inactive),-0.0584,-0.0772,0.724,1.19,0.59,0.749,0.573,0.286
CC(C)[Si]1(C(C)C)OCc2cc(-c3ccc(-c4ccc(Cl)c(Cl)c4)o3)nc(CCc3ccccc3)c21,-0.176,0.182 (inactive),-0.0362,-0.171,0.384,0.587,0.112,-0.0975,0.0164,-0.843
COc1ccc(C(O)C2C=CC3C(=O)N(c4ccccc4)C(=O)C3N2Nc2ccccc2)cc1 (stereo not given),1.01,-0.135 (inactive),0.331,-0.0501,0.781,2.89,0.326,1.17,-0.154,1.14
CC(C)CNC(=O)[C@@H]1c2ccccc2C(=O)N(C2CCCCC2)[C@H]1c1ccc(CO)cc1,-0.183,1.32 (inactive),-0.159,-0.118,0.694,2.44,-0.264,0.369,-0.718,-0.0374
C=C(C(=O)CC[C@@H](OC(=O)c1ccccc1-c1ccccc1C(=O)O)c1ccccc1OCCO)C(C)C,0.287,-0.28 (inactive),-0.0111,-0.108,0.734,0.418,0.175,1.21,0.935,0.866
CO[C@H]1O[C@H](CO)[C@@H](OC(=O)Nc2cccc(F)c2)[C@H](OC(=O)Nc2ccccc2-c2ccccc2)[C@H]1OC(=O)Nc1ccccc1-c1ccccc1,-0.8,0.55 (inactive),0.206,-0.0226,0.577,2.33,0.57,1.3,0.484,0.924
COc1ccc([Si](C)(C)[C@@H]2[C@@H](CCn3cc([C@H](O)c4ccccc4)nn3)O[C@]3(C(=O)N(Cc4cccc(N5C(=O)c6cccc7cccc5c67)c4)c4ccccc43)[C@H]2C)cc1,0.371,0.0425 (inactive),-0.157,-0.155,0.405,0.992,-0.64,0.173,-1.09,0.234
COc1cc(C(O)C2C=CC3C(=O)N(Cc4ccccc4)C(=O)C3N2n2cnnc2)cc(OC)c1OC (stereo not given),0.578,-0.0603 (inactive),0.401,0.202,0.686,1.1,1.01,0.462,-0.141,0.458
COc1ccc([Si](C)(C)[C@H]2[C@H](CC(=O)N3Cc4ccccc4C[C@H]3CO)O[C@@]3(C(=O)N(Cc4ccc(N5C(=O)c6cccc7cccc5c67)cc4)c4ccccc43)[C@@H]2C)cc1,0.502,0.858 (inactive),-0.0647,-0.207,0.376,0.822,0.295,1.3,1.13,1.08
CCOC(=O)C=Cc1cc(F)ccc1O,-0.0584,-0.276 (inactive),-0.0324,-0.0995,0.384,0.149,0.0926,0.161,0.133,0.126
COCCOC(=O)N1C(=O)[C@@]2(c3cc(C#Cc4ccc(OC)cc4)ccc31)[C@H](C(=O)NC[C@H](O)c1ccccc1)[C@H]1C(=O)O[C@H](c3ccccc3)[C@H](c3ccccc3)N1[C@@H]2c1ccc(OCCO)cc1,0.101,-0.014 (inactive),0.0397,-0.146,0.441,1.72,0.313,1.3,0.195,1.09
O=C(CS)NCCCCCCNC(=O)[C@@H]1C[C@@H]2C(=O)NCC(=O)N2[C@@H]1c1ccc(O)cc1,0.166,0.549 (inactive),-0.397,-0.183,0.68,2.94,-0.136,-0.477,-0.134,-0.434
